Measured values as given in article PMC10812921, “Transcriptional Coactivator BOB1 (OBF1, OCA-B) Modulates the Specificity of DNA Recognition by the POU-Domain Factors OCT1 and OCT2 in a Monomeric Configuration”.

Experiments:
POU1 (OCT1 POU domain) = POU1 (OCT1 POU domain) (human, UniProt P14859 260-458); assay: EMSA-SELEX-seq; no BOB1; 20 mM Tris-HCl pH 7.6, 140 mM NaCl, 10% glycerol, 0.5 mM EDTA, 0.05% Triton X-100, 0.1 mg/mL BSA, 0.1 mg/mL poly(dI-dC), 5 mM DTT, room temperature, 20 min; high values mean tight binding; conditions: protein: recombinant; dsDNA, one strand shown
Summary of the method: (§1)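 In this selection, tagged POU-domain proteins from E. coli BL21, purified under denaturing conditions and renatured, were bound to a PCR-amplified double-stranded random 35-nt library with or without coactivator protein. Reactions held 30 ng protein, 300 ng library and, where used, 28 ng coactivator protein in 20 μL Tris–HCl pH 7.6 binding buffer for 20 min at RT. Complex bands were cut from native 6% PAGE, eluted and PCR-amplified over four rounds, then Illumina-sequenced, and binding preference is the percentage of sequenced 8-mers matching a motif pattern.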

POU2 (OCT2 POU domain) = target: T1, POU2 (OCT2 POU domain) (human, UniProt P09086 175-386); assay: as above; conditions: protein: recombinant; dsDNA, one strand shown
T1 sequence: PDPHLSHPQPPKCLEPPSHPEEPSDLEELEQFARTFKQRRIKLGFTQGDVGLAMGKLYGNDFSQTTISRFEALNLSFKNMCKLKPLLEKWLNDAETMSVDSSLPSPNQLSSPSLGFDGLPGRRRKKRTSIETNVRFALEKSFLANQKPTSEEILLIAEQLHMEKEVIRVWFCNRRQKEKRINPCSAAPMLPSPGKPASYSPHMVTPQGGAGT
Summary of the method: as §1

[1] = target: POU1 (OCT1 POU domain);BOB1 (OBF1, OCA-B) (human;human, UniProt P14859;Q16633 260-458;1-256, |); assay: EMSA-SELEX-seq; with BOB1 (ternary complex band); 20 mM Tris-HCl pH 7.6, 140 mM NaCl, 10% glycerol, 0.5 mM EDTA, 0.05% Triton X-100, 0.1 mg/mL BSA, 0.1 mg/mL poly(dI-dC), 5 mM DTT, room temperature, 20 min; high values mean tight binding; conditions: protein: recombinant;recombinant; copies: 1;1; dsDNA, one strand shown
Summary of the method: as §1

[2] = target: T2, POU2 (OCT2 POU domain);BOB1 (OBF1, OCA-B) (human;human, UniProt P09086;Q16633 175-386;1-256, |); assay: as above; conditions: protein: recombinant;recombinant; copies: 1;1; dsDNA, one strand shown
T2 sequence 1: T1 sequence
T2 sequence 2: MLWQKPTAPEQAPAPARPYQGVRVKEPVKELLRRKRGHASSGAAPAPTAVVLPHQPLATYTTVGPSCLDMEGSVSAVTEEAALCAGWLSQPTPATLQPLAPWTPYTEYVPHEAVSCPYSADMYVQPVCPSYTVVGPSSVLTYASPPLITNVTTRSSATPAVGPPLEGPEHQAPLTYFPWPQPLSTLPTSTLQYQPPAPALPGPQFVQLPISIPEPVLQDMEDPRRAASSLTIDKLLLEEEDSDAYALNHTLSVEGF
Summary of the method: as §1

Sequence of POU1 (OCT1 POU domain) (P14859 260-458): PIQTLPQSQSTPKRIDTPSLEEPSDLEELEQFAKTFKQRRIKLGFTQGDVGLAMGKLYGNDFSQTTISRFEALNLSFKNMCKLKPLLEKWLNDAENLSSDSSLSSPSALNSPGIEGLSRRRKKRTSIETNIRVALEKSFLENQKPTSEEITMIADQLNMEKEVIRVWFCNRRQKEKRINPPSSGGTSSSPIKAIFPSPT

Sequence	binding signal (POU1 (OCT1 POU domain))	binding signal (POU2 (OCT2 POU domain))	binding signal [1]	binding signal [2]
ATCTAAAT	0.172 % of ANNNNAAN 8-mers	0.227 % of ANNNNAAN 8-mers	0.123 % of ANNNNAAN 8-mers	0.123 % of ANNNNAAN 8-mers
ACAGCAAA	0.0248 % of ANNNNAAN 8-mers	0.0213 % of ANNNNAAN 8-mers	0.0359 % of ANNNNAAN 8-mers	0.0347 % of ANNNNAAN 8-mers
ATTACAAA	0.0919 % of ANNNNAAN 8-mers	0.0955 % of ANNNNAAN 8-mers	0.08 % of ANNNNAAN 8-mers	0.0685 % of ANNNNAAN 8-mers
ATTCAAAA	0.365 % of ANNNNAAN 8-mers	0.277 % of ANNNNAAN 8-mers	0.427 % of ANNNNAAN 8-mers	0.278 % of ANNNNAAN 8-mers
AGTTTAAC	0.04 % of ANNNNAAN 8-mers	0.0449 % of ANNNNAAN 8-mers	0.0375 % of ANNNNAAN 8-mers	0.033 % of ANNNNAAN 8-mers
AAACGAAG	0.045 % of ANNNNAAN 8-mers	0.0483 % of ANNNNAAN 8-mers	0.0589 % of ANNNNAAN 8-mers	0.0528 % of ANNNNAAN 8-mers
ATATCAAT	0.117 % of ANNNNAAN 8-mers	0.139 % of ANNNNAAN 8-mers	0.0804 % of ANNNNAAN 8-mers	0.0776 % of ANNNNAAN 8-mers
AGTCAAAT	0.566 % of ANNNNAAN 8-mers	0.367 % of ANNNNAAN 8-mers	1.18 % of ANNNNAAN 8-mers	1.04 % of ANNNNAAN 8-mers
ACGTTAAG	0.037 % of ANNNNAAN 8-mers	0.0414 % of ANNNNAAN 8-mers	0.039 % of ANNNNAAN 8-mers	0.0405 % of ANNNNAAN 8-mers
ACATGAAA	0.0671 % of ANNNNAAN 8-mers	0.0708 % of ANNNNAAN 8-mers	0.0823 % of ANNNNAAN 8-mers	0.0619 % of ANNNNAAN 8-mers
AGCCTAAA	0.0271 % of ANNNNAAN 8-mers	0.0316 % of ANNNNAAN 8-mers	0.0191 % of ANNNNAAN 8-mers	0.0206 % of ANNNNAAN 8-mers
AACTTAAC	0.0294 % of ANNNNAAN 8-mers	0.0288 % of ANNNNAAN 8-mers	0.0234 % of ANNNNAAN 8-mers	0.0248 % of ANNNNAAN 8-mers
ACTAGAAA	0.032 % of ANNNNAAN 8-mers	0.0322 % of ANNNNAAN 8-mers	0.0261 % of ANNNNAAN 8-mers	0.0305 % of ANNNNAAN 8-mers
AAAGTAAA	0.0988 % of ANNNNAAN 8-mers	0.0714 % of ANNNNAAN 8-mers	0.114 % of ANNNNAAN 8-mers	0.0759 % of ANNNNAAN 8-mers
ACCATAAT	0.082 % of ANNNNAAN 8-mers	0.0967 % of ANNNNAAN 8-mers	0.0367 % of ANNNNAAN 8-mers	0.0495 % of ANNNNAAN 8-mers
AAGTCAAC	0.0256 % of ANNNNAAN 8-mers	0.0236 % of ANNNNAAN 8-mers	0.0308 % of ANNNNAAN 8-mers	0.0272 % of ANNNNAAN 8-mers
AATTCAAG	0.101 % of ANNNNAAN 8-mers	0.0886 % of ANNNNAAN 8-mers	0.0714 % of ANNNNAAN 8-mers	0.0817 % of ANNNNAAN 8-mers
ACCCTAAA	0.0137 % of ANNNNAAN 8-mers	0.0173 % of ANNNNAAN 8-mers	0.0137 % of ANNNNAAN 8-mers	0.0107 % of ANNNNAAN 8-mers
AGTGGAAT	0.0995 % of ANNNNAAN 8-mers	0.121 % of ANNNNAAN 8-mers	0.0847 % of ANNNNAAN 8-mers	0.104 % of ANNNNAAN 8-mers
AAGCGAAA	0.0358 % of ANNNNAAN 8-mers	0.0391 % of ANNNNAAN 8-mers	0.0429 % of ANNNNAAN 8-mers	0.0289 % of ANNNNAAN 8-mers
AGGGTAAT	0.186 % of ANNNNAAN 8-mers	0.279 % of ANNNNAAN 8-mers	0.12 % of ANNNNAAN 8-mers	0.129 % of ANNNNAAN 8-mers
ATTCTAAT	0.448 % of ANNNNAAN 8-mers	0.532 % of ANNNNAAN 8-mers	0.12 % of ANNNNAAN 8-mers	0.152 % of ANNNNAAN 8-mers
ACGGCAAC	0.0141 % of ANNNNAAN 8-mers	0.0109 % of ANNNNAAN 8-mers	0.0152 % of ANNNNAAN 8-mers	0.0124 % of ANNNNAAN 8-mers
ATCAAAAG	0.045 % of ANNNNAAN 8-mers	0.0414 % of ANNNNAAN 8-mers	0.0581 % of ANNNNAAN 8-mers	0.0388 % of ANNNNAAN 8-mers
ACCGAAAT	0.0404 % of ANNNNAAN 8-mers	0.0426 % of ANNNNAAN 8-mers	0.0437 % of ANNNNAAN 8-mers	0.0479 % of ANNNNAAN 8-mers
AACAGAAA	0.042 % of ANNNNAAN 8-mers	0.0409 % of ANNNNAAN 8-mers	0.0355 % of ANNNNAAN 8-mers	0.033 % of ANNNNAAN 8-mers
AATGTAAT	0.169 % of ANNNNAAN 8-mers	0.181 % of ANNNNAAN 8-mers	0.109 % of ANNNNAAN 8-mers	0.137 % of ANNNNAAN 8-mers
AGCTAAAG	0.0278 % of ANNNNAAN 8-mers	0.0282 % of ANNNNAAN 8-mers	0.0289 % of ANNNNAAN 8-mers	0.0256 % of ANNNNAAN 8-mers
